For 93 compounds, inhibition results are on record in PubChem BioAssay AID588850 (Sanford-Burnham Center for Chemical Genomics, 2011).

Values joined by “and” are separate entries in the source; they are usually repeats but may differ in a detail not shown here. Equal values may be shown once. In all, about 360,000 compounds went through this assay and about 3,100 (0.86%) were called active.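 The calls were made as follows: active = at least 50% inhibition at 5 µM, scaled per plate between neutral and stimulator controls; inactive = the rest.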 The full list was thinned out, with actives kept by preference.

The nature of this assay: inhibitors of PAF-induced NF-kB signaling, primary screen, cell-based, GFP fluorescence, uHTS (AID 588850).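 Also: PAF is a Pseudomonas aeruginosa culture filtrate used as stimulus; plate controls were PAF-stimulated DMSO wells for no effect and unstimulated DMSO wells for full effect.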 As to conditions: KKLEB NF-kB-GFP reporter, GFP fluorescence overnight, at 5 µM, hits give high values.
With `CCc1ccc(N(CC(=O)NCc2cccnc2)S(=O)(=O)c2ccccc2)cc1`, the inhibition is -37.4% (inactive). As for `Cc1oc2c(c1C(=O)N1CCOCC1)C(=O)c1ccccc1C2=O`, the figure is 72.2% (active). For `CC(=O)c1ccccc1NC(=O)COC(=O)C1COc2ccccc2O1` (stereo not drawn), the inhibition is -8.8% (inactive). As for `CCCCn1ccnc1C(=O)c1cccc(S(=O)(=O)N2c3ccccc3CC2C)c1` (stereo not drawn), the figure is 2.6% (inactive); as for `C=CC(=O)Nc1ccc(Nc2ccnc(Nc3ccc(N4CCN(C)CC4)cc3)n2)cc1`, 55.6% (active); as for `CC(NC(=O)c1cc2cc(Cl)ccc2oc1=N)c1ccccc1` (stereo not drawn), 23.8% (inactive). With `Nc1ccc(S(=O)(=O)Nc2nccc(/C=C/c3ccc(Br)s3)n2)cc1`, the inhibition is 14.6% (inactive). As for `Cc1ccc(-n2ncc3c2CC(C)(C)CC3NC(=O)Cc2c(C)noc2C)cc1` (stereo not drawn), the figure is 28.3% (inactive).

Take `O=C(Nc1ncc([N+](=O)[O-])s1)C1COc2ccccc2O1` (stereo not drawn): the inhibition is 60.8% (active). The result for `COc1cccc(N(C(=O)c2snc(C(N)=O)c2N)C(C(=O)NCC2CCCO2)c2c[nH]c3ccccc23)c1` (stereo not drawn) reads -0.6% (inactive); that for `O=Nc1c(O)cc(O)c2ccccc12`, -12.5% (inactive). The result for `O=C(CCN1C(=O)[C@@H]2Cc3ccccc3CN2C1=O)NCCc1ccccc1` reads 16% (inactive); that for `CC1(C(=O)O)CCN1C(=O)/C=C/c1ccccc1` (stereo not drawn), 11.9% (inactive). As for `O=S1(=O)CC(N2CCC(Cc3ccccc3)CC2)CN1Cc1ccccc1` (stereo not drawn), the figure is -8.1% (inactive); as for `CC(=O)c1cccc(NC(=S)N2CCN(S(C)(=O)=O)CC2)c1`, -11.2% (inactive). Consider `C1=C(N2CCOCC2)/C(=C/c2nc3ccccc3[nH]2)CC1`, for which the inhibition was 0.9% (inactive). The result for `COc1cc(NC(=O)c2ccccc2NS(=O)(=O)c2ccc(Cl)s2)cc(OC)c1` reads 49.7% (inactive). With `COc1cc(C2CC(=O)Oc3cc(OC)c(OC)c(OC)c32)cc(OC)c1OC` (stereo not drawn), the inhibition is -6.8% (inactive). As for `O=C(CCS(=O)(=O)c1ccccc1)Nc1nc2c(s1)CCCC2`, the inhibition was -2.5% (inactive). As for `Cc1cccc(-n2nc3c(c2NC(=O)c2cc4ccccc4o2)CS(=O)(=O)C3)c1`, the figure is 4.3% (inactive); as for `COC(=O)C1=C(C)N(C)C(=O)NC1c1ccc([N+](=O)[O-])o1` (stereo not drawn), 1.5% (inactive); as for `CC(C[N+](C)(C)C)OC(N)=O` (stereo not drawn), 3.2% (inactive). As for `Cc1cccc(NC(=O)CSc2nnc(CCCCCNC(=O)OC(C)(C)C)o2)c1C`, the inhibition was -6.7% (inactive). The result for `O=C(COc1ccc(S(=O)(=O)N2CCOCC2)cc1Cl)N1CCOCC1` reads 1.5% (inactive).

In the case of `COc1ccc(C2=NO[C@@H]3C(=O)N(Cc4ccccc4)C(=O)[C@H]23)cc1OC`, the inhibition is 11% (inactive). Consider `O=C(Nc1cc(S(=O)(=O)N2CCCCC2)ccc1Cl)C1COc2ccccc2O1` (stereo not drawn), for which the inhibition is 24.5% (inactive). As for `O=[N+]([O-])c1cc(S(=O)(=O)Nc2cccc(Cl)c2)ccc1N=Nc1c(O)[nH]c2ccccc12`, the figure is 80% (active); as for `COc1ccccc1/C=C/CN1CCC(CO)(Cc2ccccc2)CC1`, 20.7% (inactive); as for `CCCCOc1ccc(C(=O)NCC(=O)OCC(=O)N2CCN(S(=O)(=O)c3ccc(C)cc3C)CC2)cc1`, -0.3% (inactive). As for `O=C(O)C1CCCN1C1=NS(=O)(=O)c2ccccc21` (stereo not drawn), the figure is 9.4% (inactive).

Take `Cc1ccc(/C=N/NC(=O)COc2ccccc2-c2ccccc2)cc1`: the inhibition was 51.1% (active). As for `CCCn1nc(C(=O)NNC(=O)CSCC(=O)Nc2cc(C)on2)c2ccccc2c1=O`, the figure is 16.2% (inactive); as for `COc1ccc(-c2ccc(CN3C(C(C)C)C(=O)N(Cc4cn(CC5CCCCC5)nn4)CCS3(=O)=O)cc2)cn1` (stereo not drawn), -2.4% (inactive); as for `N#Cc1cccc(NC(=O)COC(=O)c2ccccc2C(=O)c2ccc(Cl)c([N+](=O)[O-])c2)c1`, 86.9% (active).

Regarding `CCOC(=O)C1=CC[C@@H](c2ccccc2)N(S(=O)(=O)c2ccc(C)cc2)[C@H]1c1ccc(CC)cc1`, the inhibition was 11.8% (inactive). The result for `CCCNC(=O)c1c(Cl)cnn1-c1ccc(C)cc1` reads 9.5% (inactive); that for `CCCc1nc2c(c(=O)c3ccccc3n2C)c(=O)n1C1CCCCCC1`, 55.9% (active); that for `CC(C(=O)N1CCc2ccccc21)N(C)CC(=O)Nc1ccc(F)cc1` (stereo not drawn), -12% (inactive).

For `COc1ccc(NC(=O)/C(C#N)=C\c2cc(OC)c(OCc3ccc(C(=O)O)cc3)cc2Br)cc1`, the inhibition was -82.3% (inactive). The result for `Cn1c(C(=O)O)ccc1S(=O)(=O)N(Cc1ccccc1)Cc1ccccc1` reads -3.7% (inactive). As for `CC1C(=O)N(Cc2cn(Cc3ccco3)nn2)CCS(=O)(=O)N1Cc1ccc(-c2cccc(CO)c2)cc1` (stereo not drawn), the figure is 3.2% (inactive); as for `O=C(O)CSc1nccc2ccccc12`, -3.7% (inactive); as for `COc1ccc(-c2cn[nH]c2-c2ccc(OC)cc2)cc1`, 88% (active). As for `CN1CCN(c2ccc(NC(=O)c3cc(Cl)c4c(c3)OCCO4)cc2)CC1`, the figure is -18.8% (inactive); as for `COc1cc(C=C(OC(C)=O)c2ccc3c(c2)OCO3)cc(OC)c1OC`, -22.3% (inactive).

Take `CC(C)C(=O)Nc1c2c(nn1-c1ccccc1)CSC2`: the inhibition is 7% (inactive). The result for `CCN(CC)S(=O)(=O)c1ccc2c3c(cccc13)C(=O)S2` reads 54.1% (active); that for `COc1ccc(C(=NN)c2ccc(OC)cc2)cc1`, -2.7% (inactive); that for `COc1cc(C(=O)N/C(=C\c2cn(C)c3ccccc23)C(=O)N2CCOCC2)cc(OC)c1OC`, -23.4% (inactive). The result for `CC(C(=O)O)n1cnc2sc3c(c2c1=O)CCCC3` (stereo not drawn) reads 12.1% (inactive); that for `CNCC(O)c1ccc(O)c(O)c1` (stereo not drawn), 12.4% (inactive); that for `COc1cccc(NC(=S)N(Cc2ccc(C)cc2)Cc2ccccn2)c1`, -2.3% (inactive). The result for `C[C@]12C=CC(=O)C=C1CC[C@@H]1[C@@H]2C(=O)C[C@@]2(C)[C@H]1CC[C@]2(O)C(=O)CO` reads 21.5% (inactive) and 6.7% (inactive); that for `CC(=O)OCC(=O)C1(O)CCC2C3CC(C)C4=CC(=O)CCC4(C)C3C(O)CC21C` (stereo not drawn), 73% (active).

For `COCCCNC(=O)c1ccc(-c2c(C)noc2C)c2ccoc12`, the inhibition was -59% (inactive). As for `CC(=O)Oc1c(C(=O)c2nnc(C)o2)c(=O)n(Cc2ccccc2)c2ccccc12`, the figure is 50.9% (active); as for `COc1ccccc1-c1nnc2n1N=C(c1ccc(OC(F)F)c(OCC3CC3)c1)CS2`, 49.1% (inactive); as for `C=C1C(=O)[C@]23C[C@H]1CCC2[C@@]1(C)C(C[C@@H]3O)[C@](C)(C(=O)O)CC[C@@H]1O` (stereo partly drawn), 82.6% (active). The result for `Cn1c(SCC(=O)NC2CCCCC2)nnc1-c1ccc(N)cc1` reads 3.7% (inactive); that for `O=C(CCl)Nc1cccc(CP(=O)(c2ccccc2)c2ccccc2)c1`, 58% (active). As for `CCC(=O)N(Cc1cc2ccccc2[nH]c1=O)c1ccc(OC)cc1`, the figure is -0.6% (inactive); as for `COCCNC(=O)c1ccc2c(c1)ncn2-c1ccc(C)c(Cl)c1`, -3.6% (inactive); as for `CCOC(=O)c1c(C)[nH]c(C)c1C(=O)CSc1nc(N)cc(N)n1`, -5.9% (inactive).

With `CCN1CCC2(CC1)N=C(c1ccc(F)cc1)C(=S)N2C(=O)c1ccc(C)cc1`, the inhibition was 18% (inactive). The result for `C[C@H]1CC[C@]2(O[C@@H](CCO)C[C@@H](O)[C@@H]2O)O1` reads -22.2% (inactive); that for `N#C/C=C1\Sc2ccccc2C(=O)N1CC(=O)N1CCN(S(=O)(=O)c2ccccc2)CC1`, 8.2% (inactive); that for `COC(=O)/C=C\C(=O)Nc1cccc([N+](=O)[O-])c1`, 92.2% (active). The result for `Cc1ccc(Cn2c(C)c3cnn(CC(=O)NCCN4CCOCC4)c(=O)c3c2C)cc1` reads -0.6% (inactive); that for `COc1ccc(CN(C)C(=O)c2cc(-c3ccc(C)cc3C)nc3ccccc23)c(OC)c1OC`, 67.1% (active). As for `CC1CCCCC1NC(=O)Cn1cnc2c1c(=O)n(C)c(=O)n2C` (stereo not drawn), the inhibition is 3.3% (inactive). For `O=C(Nc1cccnc1)c1noc2c1CCCCC2`, the inhibition is -3.7% (inactive). As to `COC(=O)C1CCN(C(=O)COC(=O)c2cc(S(=O)(=O)N3CCOCC3)ccc2C)CC1`, the inhibition is 5.9% (inactive). The result for `C[C@@H]1Cn2cnc(C(=O)Nc3ccc(CNC(=O)OC(C)(C)C)cc3)c2C(=O)N1` reads -14.7% (inactive). As for `CCOC(=O)N1CCC(Nc2c(NCCCN3CCN(c4ccc(OC)cc4)CC3)c(=O)c2=O)CC1`, the inhibition is -6.5% (inactive). The result for `COc1ccc(S(=O)(=O)N2CCN(CC(=O)N3CCNC3=O)CC2)cc1OC` reads 0.2% (inactive); that for `Cc1cccc(C)c1NC(=O)CCS(=O)(=O)c1cccc2nsnc12`, -15.6% (inactive); that for `CCc1ccc(NC(=O)Nc2ccncc2)cc1`, 16.4% (inactive). As for `COc1ccc(-c2ccc(CN3C(CC(C)C)C(=O)N(Cc4cn(CC5CCCCC5)nn4)CCS3(=O)=O)cc2)cn1` (stereo not drawn), the figure is 66.1% (active); as for `Cc1ccc(S(=O)(=O)N/N=C(\c2ccccc2)C2CC2)cc1`, 14.8% (inactive); as for `CCOc1ccc(NC(=O)CSc2ncnc3c2sc2ccccc23)cc1`, 5.6% (inactive). As for `COc1ccc(NC(=O)c2sc3nc(C)nc(N4CCN(c5ccccn5)CC4)c3c2C)c(OC)c1`, the figure is 53.3% (active); as for `Cc1cc(NC(=O)CN2C(=O)NC(C)(CCc3ccccc3)C2=O)no1` (stereo not drawn), -2.5% (inactive).

Regarding `CCCCCn1c(=O)c(C(=O)OCC)c(Cl)c2ccccc21`, the inhibition is 9.9% (inactive). Consider `CCOC(=O)CSc1nnc(NC(=O)c2cccc(S(=O)(=O)N3CCCCC3)c2)s1`, for which the inhibition is 5.1% (inactive). For the compound `Cc1nc2ccccn2c(=O)c1NC(=O)c1ccc(Br)o1`, the inhibition was 11.6% (inactive). As for `Cc1ccc(-c2csc(NC3OC(=O)c4ccccc43)n2)cc1` (stereo not drawn), the figure is 81.3% (active).

For `Brc1ccc2ncnc(NCc3cccnc3)c2c1`, the inhibition was 57% (active).

As to `COc1ccc(N(C(=O)c2snc(C(N)=O)c2N)C(C(=O)NC2CCCC2)c2ccco2)cc1OC` (stereo not drawn), the inhibition was 6.4% (inactive). The result for `CC(=O)NC(c1ccccc1)c1nc(-c2ccccc2C)cs1` (stereo not drawn) reads -32.5% (inactive); that for `O=C(OC12CC3CC(CC(C3)C1)C2)c1ccc(NCc2cc(O)ccc2O)cc1`, 60.3% (active); that for `CCN(CC(=O)NCc1cccs1)C(=O)/C=C/c1ccc(C)cc1`, -8.4% (inactive).

As to `Cc1onc(NC(=O)c2ccc([N+](=O)[O-])o2)c1Br`, the inhibition is 27.3% (inactive).

For the compound `Cc1ccc(C(=O)CCC(=O)N(C)CC(=O)Nc2c(Cl)cccc2Cl)cc1`, the inhibition is -7.8% (inactive).

The inhibition is the change of the read-out against control, counted positive when it falls.
